Tau fluor counter = counter-screen for tau fibril formation inhibitors; tau K18 P301L Alexa594 fluorescence, heparin fibrillization; Potency, µM (series often up to 57.7 µM); actives 0.93% (n = 280,000); AID 1463; further: nearly all actives have a fitted effect of over 55% in size
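Human tau K18 P301L (15 uM unlabeled, 0.24 uM Alexa 594-labeled) in 100 mM sodium acetate pH 7 with 20 uM heparin, 6 hr at 37 C. ThT 30 uM added, 1 hr ambient; Alexa 594 FP and total fluorescence read at 555/632 nm.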
Tau fibril ThT = blocks human tau fibril formation measured by thioflavin T; P10636; recombinant tau K18 P301L, heparin-induced fibrillization, ThT fluorescence; Potency, µM (series often up to 57.4 µM), actives largely listed as inhibitors; actives 2.1% (n = 270,000); AID 1460; further: nearly all actives have a fitted effect of over 55% in size
Target sequence (P10636 561-689 P618L limits assumed): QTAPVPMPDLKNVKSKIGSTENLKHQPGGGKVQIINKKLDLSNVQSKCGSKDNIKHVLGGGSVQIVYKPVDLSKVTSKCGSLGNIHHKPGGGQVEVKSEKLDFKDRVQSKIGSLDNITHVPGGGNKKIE
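Recombinant human tau K18 fragment […] carrying P301L, 15 uM unlabeled plus 0.24 uM Alexa 594-labeled, was fibrillized with 20 uM heparin in 100 mM sodium acetate pH 7 for 6 hr at 37 C; 30 uM ThT fluorescence read after 1 hr.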
TR SRC2 fluor cs = Texas Red fluorescence interference in TRb-SRC2 counter-screen; TRb/SRC2 Texas Red total fluorescence interference; Potency, µM (titrated, usually from 106 µM); actives 0.29% (n = 280,000); active means well fitted curve in either direction with a large enough effect; inconclusive means small, poorly fitted or top-dose-only effect
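Human TRb ligand-binding domain at 0.6 uM with 20 nM Texas Red SRC2 peptide in Tris buffer containing 1 uM T3 and 5% DMSO, incubated with compound 5 h at ambient temperature. Total fluorescence (555/632 nm) calculated as parallel + 2 × perpendicular.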
Tau FP inhib = inhibitors of human tau fibril formation; K18 P301L tau heparin fibrillization, Alexa594 FP, 6 h; Potency, µM (series often up to 57.7 µM), most hits filed as inhibitors; actives 0.39% (n = 280,000); AID 1468; further: nearly all actives have a fitted effect of over 55% in size
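Heparin (20 uM) drove fibril formation of recombinant tau K18 P301L, 15 uM unlabeled with 0.24 uM Alexa 594 label, for 6 hr at 37 C in 100 mM sodium acetate pH 7. Fluorescence polarization (555/632 nm) read 1 hr after 30 uM ThT.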
TRb SRC2 PPI = inhibitors of human thyroid hormone receptor beta-SRC2 interaction | P10828 | TRbeta-SRC2 peptide binding, fluorescence polarization; receptor liganded with 1 µM T3 | Potency, µM (titrated, usually from 106 µM), hits mostly inhibitors | actives 0.065% (n = 280,000) | AID 1469; further: nearly all actives have a fitted effect of over 50% in size
Target sequence (P10828 whole entry, looked up): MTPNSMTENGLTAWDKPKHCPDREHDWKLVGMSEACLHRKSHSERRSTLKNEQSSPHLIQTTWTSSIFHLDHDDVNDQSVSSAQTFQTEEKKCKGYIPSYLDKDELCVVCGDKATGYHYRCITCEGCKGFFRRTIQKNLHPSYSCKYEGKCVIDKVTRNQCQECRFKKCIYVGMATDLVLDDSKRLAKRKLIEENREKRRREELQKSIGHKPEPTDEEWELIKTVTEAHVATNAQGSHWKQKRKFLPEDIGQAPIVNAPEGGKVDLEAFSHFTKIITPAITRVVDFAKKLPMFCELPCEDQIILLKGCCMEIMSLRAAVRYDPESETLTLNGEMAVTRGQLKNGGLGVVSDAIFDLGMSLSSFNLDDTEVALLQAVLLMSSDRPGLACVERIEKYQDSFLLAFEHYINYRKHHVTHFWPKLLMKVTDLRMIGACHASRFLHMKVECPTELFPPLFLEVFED
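Human TRb LBD (0.6 uM) plus Texas Red-labeled SRC2 peptide (20 nM), 1uM T3, 5% DMSO, 5 hr at ambient temperature. Decreased polarization (555/632 nm) flags inhibition; data normalized to free and bound peptide controls.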
Of the large screens only hits and unclear results are named; the others gave an inactive call; [ ] = remark or other dose. The list is not random: actives were taken first. Their share in the collection is about 3%. Unless noted, the call rests on the fitted dose curve; in most records, active means well fitted curve in the direction sought with a large enough effect; inconclusive means small, poorly fitted or top-dose-only effect, or another doubt; inactive means no such curve, though single readings can be large; an effect the other way counts as inactive or inconclusive.

CN(C)CCOCCN(C)C	none (no result: Tau fluor counter, Tau fibril ThT, Tau FP inhib)
O=C1CCC(C2CCCCC2)CC1	none (no result: Tau fluor counter, Tau fibril ThT, Tau FP inhib)
NC1(C(=O)O)CCc2cc(P(=O)(O)O)ccc21 (stereo not given)	none
O=C(Nc1ccc(Cl)c(Cl)c1)Nc1nc(-c2ccccc2)cs1	Tau fluor counter inconclusive, Tau FP inhib 18µM
CCOc1cc(C2Sc3ccccc3NC3=C2C(=O)c2ccccc23)ccc1O (stereo not given)	Tau fluor counter 10µM[quencher], Tau fibril ThT 10µM, Tau FP inhib inconclusive
Cc1ccc(Oc2cc(NC(=O)CCCn3nc([N+](=O)[O-])c(Cl)c3C)cc([N+](=O)[O-])c2)cc1	Tau fluor counter 7.94µM[quencher]
Cc1cc[n+](-c2[nH]c(=O)sc2/C=N/NC([S-])=Nc2ccccc2)cc1	Tau fibril ThT inconclusive
OCCOCCOCCOCCO	none (no result: Tau fluor counter, Tau fibril ThT, Tau FP inhib)
Oc1ccc(/C=C/c2nc(-c3ccccc3O)n(-c3ccccc3)n2)c(O)c1	Tau fluor counter 5.6µM[quencher], Tau fibril ThT inconclusive, Tau FP inhib inconclusive
C=CCC(CC=C)(CNC(=O)C(=O)Nc1cccc(C(F)(F)F)c1)c1ccccc1	none
CCn1c(=O)n(CC)c2cc(N3CCCCC3)c(NC(=O)Nc3ccccc3Cl)cc21	Tau fibril ThT inconclusive
Cc1ccc(CNC(=O)Cn2nc(C)n3cccc3c2=O)cc1	Tau FP inhib inconclusive
Cc1cccc(NC(=S)NNC(=O)c2cccc([N+](=O)[O-])c2)c1	Tau fibril ThT inconclusive
COc1cc(C(Nc2ccccn2)c2ccc3ccc(C)nc3c2O)cc(OC)c1O (stereo not given)	Tau fluor counter inconclusive, Tau fibril ThT 16µM, Tau FP inhib inconclusive
CCOP(=O)(OCC)C(NC(=O)c1cc([N+](=O)[O-])cc([N+](=O)[O-])c1)C(F)(F)F (stereo not given)	Tau fluor counter inconclusive, Tau fibril ThT 25µM, Tau FP inhib inconclusive
CCOc1ccc(Nc2c3ccccc3nc3ccccc23)cc1	Tau fluor counter inconclusive, Tau fibril ThT 20µM
CN(C)c1ncnc2c1NC1=C(S2)C(=NCCCC(=O)O)CC(C)(C)C1	Tau fibril ThT 10µM, Tau FP inhib inconclusive
C/C(=N\Nc1ccc([N+](=O)[O-])cc1)c1cc2ccccc2o1	Tau fluor counter 8.9µM[quencher], Tau fibril ThT 2.8µM
Cc1ccc2sc(NNC(=O)c3cc(=O)c4ccccc4o3)nc2c1C	Tau fluor counter inconclusive, Tau fibril ThT 4µM
N#CC1=C2SCN(c3ccccc3)CN2C(=O)CC1c1ccccc1Cl (stereo not given)	Tau fibril ThT 32µM, Tau FP inhib inconclusive
O=C(Nc1ccccc1)c1ccc(NCC2CCCO2)c([N+](=O)[O-])c1 (stereo not given)	none
O=C(Nc1nnc(S(=O)(=O)N2CCCC2)s1)c1ccccc1Br	Tau fibril ThT inconclusive, TR SRC2 fluor cs 0.0501µM[quencher]
CCOc1cc(CNc2ccc(N(C)C)cc2)cc(Br)c1OCC(=O)NC(C)(C)C	Tau fluor counter inconclusive, Tau fibril ThT 7.94µM, TR SRC2 fluor cs 44.7µM[fluorescent], Tau FP inhib 15.8µM, TRb SRC2 PPI 39.8µM
N#C/C(=C/c1ccc(N2CCCCC2)o1)C(=O)Nc1ccc2ccccc2c1	Tau fluor counter inconclusive, Tau fibril ThT 13µM
O=c1cc(-c2ccccc2)[nH]n1-c1nc2ccccc2[nH]1	Tau fluor counter inconclusive, Tau fibril ThT 25µM, Tau FP inhib inconclusive
COc1ccc(C(=O)/C=C/c2cccs2)c(OC(=O)c2cccc([N+](=O)[O-])c2)c1	Tau fluor counter inconclusive, Tau fibril ThT 4µM
N#CC1=C(N)OC2=C(CC/C2=C\c2ccccc2Cl)C1c1ccccc1Cl (stereo not given)	Tau fibril ThT inconclusive
CCN(CC)S(=O)(=O)c1ccc(C(=O)NCc2ccc3c(c2)cc(C)n3C)cc1	TR SRC2 fluor cs 45µM[fluorescent], TRb SRC2 PPI 40µM
CCOC(=O)c1noc2ncnc(Nc3ccc(C)c(F)c3)c12	none
Cc1ccc2sc(NNC(=O)c3cc(-c4cccs4)nc4ccccc34)nc2c1C	Tau fluor counter inconclusive, Tau fibril ThT inconclusive
O=C(/C=C/c1ccccc1)Nc1cc(-c2nc3ccccc3o2)ccc1Cl	Tau FP inhib inconclusive
CS(=O)(=O)c1ccc(Cl)cc1	none (no result: Tau fluor counter, Tau fibril ThT, Tau FP inhib)
O=C1C2=C(Nc3ccccc3SC2c2ccccc2C(F)(F)F)c2ccccc21 (stereo not given)	Tau fluor counter inconclusive, Tau fibril ThT inconclusive, Tau FP inhib 13µM
CCOC(=O)Nc1ccc2c(c1)Nc1ccccc1S2	Tau fluor counter 14.1µM[quencher], Tau fibril ThT 7.94µM
COC(=O)CCc1sc(NC2CCCCC2)nc1-c1ccc(OC)cc1	Tau fibril ThT inconclusive
Cc1nc2nc(NCc3ccc(Cl)cc3)[nH]n2c(=O)c1Cc1ccccc1	none
Cc1ccc(C(=O)n2nc(C)c(S(=O)(=O)N3CCCCCC3)c2C)cc1	Tau fibril ThT inconclusive
COc1cc(/C=C2\C(=O)N(c3ccc(S(N)(=O)=O)cc3)N=C2C)ccc1OC(=O)c1ccco1	Tau fluor counter inconclusive, Tau fibril ThT inconclusive
Cc1sc2nc3c(SC(C)C(=O)O)cc(C(=O)c4ccccc4O)cn3c(=O)c2c1C (stereo not given)	Tau fibril ThT 14.1µM
COc1ccc(-c2cnc(C)o2)cc1S(=O)(=O)Nc1ccc(C)c(F)c1	Tau fluor counter inconclusive
O=C1c2ccccc2-c2nnc(-c3ccc(O)cc3)cc21	Tau fluor counter inconclusive, Tau fibril ThT 5µM
C/C=C/C=C/C=O	none (no result: Tau fluor counter, Tau fibril ThT, Tau FP inhib)
Fc1ccc2[nH]c3c(N4CCN(c5ccccc5)CC4)ncnc3c2c1	Tau fluor counter 25µM[quencher], Tau fibril ThT inconclusive
CN(C)/C=C/C(=O)c1ccc(Br)s1	none
O=C(N/N=C/c1ccc(N2CCOCC2)cc1)c1ccc(O)cc1	Tau fibril ThT 5µM
CCN1CCN(c2ncc3c(n2)CCN(Cc2ccccc2C)C3)CC1	none
Cc1[nH]n(-c2ccccc2)c(=O)c1C(c1cccc([N+](=O)[O-])c1)c1c(C)[nH]n(-c2ccccc2)c1=O	Tau fluor counter inconclusive, Tau fibril ThT inconclusive, Tau FP inhib inconclusive
CCc1n[nH]c(=S)n1/N=C/c1cc(OC)cc([N+](=O)[O-])c1O	Tau fibril ThT 5µM
CCCn1c(=O)c(/C(N)=N/O)nn(-c2cccc(C(F)(F)F)c2)c1=O	none
C/C(=N\OCc1nc2ccccc2c(=O)n1/N=C/c1cc(C)cc([N+](=O)[O-])c1O)c1ccccc1	Tau fluor counter inconclusive, Tau fibril ThT 4µM

Assay outcomes (PubChem BioAssay)
